D1 PAM – enhances dopamine response at the human D1 receptor; P21728; HEK293 TREx D1 cells, calcium flux, dopamine EC20 potentiation; potentiation, % at 10 µM; 360,000 compounds, 0.036% hits; in the data active = potentiation above about 30%; also: 0% is about no effect
D1 antagonist – blocks dopamine activation of the human D1 receptor; HEK293 TREx D1 cells, calcium flux, dopamine EC80; stronger effect = lower value; P21728; 360,000 compounds, 3.2% hits; activity change, negative = inhibition, % at 10 µM; in the data active = activity change below about -30%; also: % is scaled to controls: 0 for no effect and ±100 for the full control effect
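Allosteric or orthosteric antagonism assessed as attenuation of the calcium response to EC80 dopamine, added 180 s after compound, in induced HEK293 Trex D1 cells loaded with no-wash calcium dye.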
D3 antag – antagonists of human D3 dopamine receptor; 360,000 compounds, 2.5% hits; D3R cells, DiscoveRx beta-arrestin luminescence, antagonist mode; stronger effect = lower value; P35462; max response, negative = inhibition, %; in the data active = max response below about -50%; also: % is scaled to controls: 0 for no effect and ±100 for the full control effect
Target sequence (P35462 whole entry, looked up): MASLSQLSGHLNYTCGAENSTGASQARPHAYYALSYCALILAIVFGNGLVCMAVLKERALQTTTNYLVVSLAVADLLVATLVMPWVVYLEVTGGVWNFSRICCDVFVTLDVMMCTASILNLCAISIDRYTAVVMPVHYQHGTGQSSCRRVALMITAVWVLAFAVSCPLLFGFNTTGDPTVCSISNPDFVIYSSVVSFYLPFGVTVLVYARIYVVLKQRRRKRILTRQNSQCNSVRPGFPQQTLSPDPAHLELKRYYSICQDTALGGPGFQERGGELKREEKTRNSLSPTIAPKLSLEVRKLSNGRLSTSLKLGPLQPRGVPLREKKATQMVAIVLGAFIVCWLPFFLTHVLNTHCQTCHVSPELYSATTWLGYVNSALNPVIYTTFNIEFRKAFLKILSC
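Cells expressing the human receptor were seeded at 1500 cells/well, incubated overnight at 37 degrees C in 5% CO2, then exposed to library compounds with dopamine controls for 90 minutes at 37 degrees C before luminescent detection.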
D1 agonist – agonists of human D1 dopamine receptor. AID 504660. 360,000 compounds, 1% hits. P21728. HEK293 T-REx D1 cells, calcium flux, agonist mode. activation, % at 2 µM; in the data active = activation above about 30%; also: 0% is about no effect
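Agonism was scored from calcium flux recorded over 180 s (1 read/s) after pintool compound addition, following a 10-cycle baseline. Cells were inducible force-coupled HEK293 TREx D1, plated overnight at 30 C and loaded with no-wash calcium dye.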
DRD3 agonist – agonists of human D3 dopamine receptor; AID 652048; max activation, %; D3R DiscoveRx beta-arrestin cells, luminescence, 90 min; 410,000 compounds, 0.58% hits; P35462; in the data active = max activation above about 30%; also: 0% is about no effect
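Agonist-mode cell screen: cells plated at 1500/well and incubated overnight at 37 °C, then exposed to library compounds for 90 min at 37 °C. Detection reagent was added for 30–60 min at room temperature, and luminescence was read.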
Numbers without * were called inactive; ! = not active in a repeat. Compounds with a hit are over-represented: about 6% of the library has one in this group of screens.

Screening CCCN(C(=O)c1c(C)oc2ncn(CC(C)C)c(=O)c12)c1ccccc1C returned D1 PAM 1, D1 antagonist 5, D1 agonist -1 and DRD3 agonist 2.
For COc1cccc(CNCCSc2nnnn2-c2ccccc2)c1OC the results were D1 PAM -1, D1 antagonist 6, D1 agonist 18 and DRD3 agonist -18.
CCC(Sc1ncccc1C(=O)Oc1ccccc1Cl)C(=O)Nc1ccccc1OC (stereo not drawn) was read as D1 PAM 3, D1 antagonist 3, D1 agonist 0 and DRD3 agonist -2.
For COc1ccc(C(c2nnnn2-c2c(C)cccc2C)N2CCN(C/C=C/c3ccccc3)CC2)cc1 (stereo not drawn) the results were D3 antag -87* and DRD3 agonist -16.
For CC(=O)OCCCNc1cc(Sc2ccc(C)cc2)c2nonc2c1[N+](=O)[O-] the results were D1 PAM -8, D1 antagonist -14, D3 antag -73*, D1 agonist 9 and DRD3 agonist -35.
Screening Cc1cc(C)c(S(=O)(=O)N2CCN(C(=O)c3ccc(-n4nc(C)c(Cl)c4C)cc3)CC2)c(C)c1 returned D3 antag -2 and DRD3 agonist 101*.
CCN1C(=O)NC2=C(C(=O)c3ccccc32)C1c1ccccc1F (stereo not drawn) was read as D1 PAM 0, D1 antagonist -10, D3 antag -62*, D1 agonist -3 and DRD3 agonist -5.
Screening O=C(NC1CC2CCC(C1)N2Cc1ccco1)c1ccccc1 (stereo not drawn) returned D1 PAM -25, D1 antagonist -40*, D3 antag -69*, D1 agonist 2 and DRD3 agonist -3.
Cc1ccc(-c2csc(=Nc3ccccc3)n2Cc2ccc3c(c2)OCO3)cc1 was read as D1 PAM -2, D1 antagonist 11, D1 agonist 0 and DRD3 agonist -1.
For Cc1ccc(Nc2sc(C(=O)c3ccc(F)cc3)c(N)c2S(=O)(=O)c2ccc(C)cc2)cc1 the results were D1 PAM -2, D1 antagonist -30*, D1 agonist 79* and DRD3 agonist -4.
For CC(C)Oc1ccc(CNC(=O)c2ccc3nc(C(C)C)oc3c2)cc1 the results were D1 PAM -1, D1 antagonist -18, D1 agonist 10 and DRD3 agonist 9.
Screening O=C(O)CN1C(=O)/C(=C\c2cc(Br)ccc2OCc2ccccc2Cl)SC1=S returned D1 PAM -16, D1 antagonist -11, D3 antag 50, D1 agonist 13 and DRD3 agonist -5.
`Cc1nc(Br)c(Br)c(C)c1Br` gave D1 PAM -9, D1 antagonist -31*, D3 antag -4, D1 agonist 5 and DRD3 agonist -4.
For S=C(NCCC(c1ccccc1)c1ccccc1)Nc1cccc(Cl)c1 the results were D1 PAM -4, D1 antagonist -49*, D3 antag 3, D1 agonist 3 and DRD3 agonist -3.
For COc1ccc(C(CNC(=O)c2oc3ccccc3c2C)N2CCCC2)cc1 (stereo not drawn) the results were D1 antagonist 8, D3 antag inconclusive, D1 agonist 5 and DRD3 agonist -18.
`Cc1ccccc1C(=O)N1CCc2ccccc2C1` gave D1 PAM 8, D1 antagonist -6, D3 antag 21, D1 agonist 49* and DRD3 agonist -7.
`O=C(Nc1ccc(S(=O)(=O)N2CCOCC2)cc1)c1ccc(F)cc1` gave D1 PAM -4, D1 antagonist 5, D3 antag 3, D1 agonist 7 and DRD3 agonist 2.
`COCCCNCCOCCOc1ccc(C)cc1[N+](=O)[O-]` gave D1 PAM -4, D1 antagonist 4, D3 antag -54*, D1 agonist 3 and DRD3 agonist -4.
`COc1cc(Cl)c(C)cc1NC(=O)CNC(=O)Cn1ccc2ccccc2c1=O` gave D1 PAM 0, D1 antagonist -4, D1 agonist 1 and DRD3 agonist 1.
CCC(=O)N1CCc2cc(S(=O)(=O)NC(C(=O)NCCc3ccc(OC)c(OC)c3)C(C)C)ccc21 (stereo not drawn) was read as D1 PAM -1, D1 antagonist 10, D1 agonist 2 and DRD3 agonist -15.
For Cc1ccc(NC(=O)COc2ccc(C(=O)c3ccccc3)cc2)c(O)c1 the results were D1 PAM -10, D1 antagonist -30*, D3 antag -2, D1 agonist 11 and DRD3 agonist -18.
COc1ccc(NC(=O)Cn2c(=O)n(-c3cccc(C)c3)c(=O)c3c2c2cc(C)ccc2n3C)cc1Cl was read as D1 PAM 0, D1 antagonist 0, D1 agonist 2 and DRD3 agonist 2.
For O=C(COc1ccccc1)NC(NC(=S)Nc1ccccc1C(=O)O)C(Cl)(Cl)Cl (stereo not drawn) the results were D1 PAM -1, D1 antagonist -4, D3 antag -77*, D1 agonist 0 and DRD3 agonist -1.
For COc1ccc(/C=C(\C#N)C(=O)NCc2cccs2)cc1OC the results were D1 PAM 0, D1 antagonist -34*, D3 antag 11, D1 agonist 0 and DRD3 agonist -5.
`O=C(C[n+]1cccc(C(=O)Nc2ccccc2)c1)c1ccc(Cl)cc1` gave D3 antag inconclusive and DRD3 agonist -4.
O=C(c1ccc(S(=O)(=O)Nc2ccccc2)cc1)N1CCCC(C(F)(F)F)C1 (stereo not drawn) was read as D1 PAM -13, D1 antagonist -5, D3 antag 7, D1 agonist 51* and DRD3 agonist 3.
Screening N#CCc1nn(Cc2ccc(F)cc2)c(=O)c2ccccc12 returned D1 PAM -8, D1 antagonist -32*, D3 antag 18, D1 agonist 2 and DRD3 agonist 0.
Screening COc1cccc(N2CCc3c(C)nc4ccc(Cl)cc4c32)c1 returned D1 PAM -11, D1 antagonist 3, D3 antag 11, D1 agonist 0 and DRD3 agonist -12.
For COC(=O)c1ccccc1NC(=O)Cn1nnc2sc(-c3ccccc3)cc2c1=O the results were D1 PAM -3, D1 antagonist -12, D1 agonist 3 and DRD3 agonist -1.
Screening CCCCn1c(=O)[nH]c(=O)c2c1nc(Cn1ncc(Cl)c(Cl)c1=O)n2CCC returned D1 PAM -8, D1 antagonist 8, D3 antag -64*, D1 agonist -2 and DRD3 agonist -11.
Screening CCC(C(=O)Nc1cccc(-c2cn3cccnc3n2)c1)c1ccccc1 (stereo not drawn) returned D1 PAM 2, D1 antagonist 3, D1 agonist 1 and DRD3 agonist -15.
Cc1cc(N/N=C/c2ccccc2O)nc(-c2ccccc2O)n1 was read as D1 PAM -6, D1 antagonist -12, D3 antag -131*, D1 agonist 0 and DRD3 agonist -1.
